D1 agonist: agonists of human D1 dopamine receptor; P21728; HEK293 T-REx D1 cells, calcium flux, agonist mode; activation, % at 2 µM; hit rate 1% among 360,000
Target sequence (P21728 whole entry, looked up): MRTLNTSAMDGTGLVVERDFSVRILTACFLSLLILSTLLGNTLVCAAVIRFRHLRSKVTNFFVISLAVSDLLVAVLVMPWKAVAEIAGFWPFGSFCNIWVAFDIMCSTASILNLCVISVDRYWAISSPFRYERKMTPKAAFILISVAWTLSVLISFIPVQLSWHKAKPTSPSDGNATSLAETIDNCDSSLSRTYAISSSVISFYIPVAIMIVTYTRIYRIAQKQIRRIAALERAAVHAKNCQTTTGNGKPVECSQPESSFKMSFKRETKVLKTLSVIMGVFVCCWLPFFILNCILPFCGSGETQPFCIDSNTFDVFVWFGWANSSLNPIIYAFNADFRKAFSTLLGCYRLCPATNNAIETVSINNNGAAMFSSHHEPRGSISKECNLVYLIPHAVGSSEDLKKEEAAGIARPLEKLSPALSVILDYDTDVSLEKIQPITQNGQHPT
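Agonism was scored from calcium flux recorded over 180 s (1 read/s) after pintool compound addition, following a 10-cycle baseline. Cells were inducible force-coupled HEK293 TREx D1, plated overnight at 30 C and loaded with no-wash calcium dye.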
TRHR agonist: agonists of human TRH receptor. activation, % at 2 µM. hit rate 0.18% among 360,000. TRHR cells, calcium flux fluo-8, FDSS agonist mode
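Fluo-8-loaded TRHR cells; 10 s baseline, compound added, kinetic Ca2+ fluorescence read 1/s, agonist mode.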
TRHR enhancer: allosteric enhancers of human TRH receptor; TRHR cells, fluo-8 calcium fluorescence, EC20 TRH enhancement; P34981; enhancement, % at 2 µM; hit rate 0.66% among 360,000; in the data active = enhancement above about 30%
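TRHR-expressing cells loaded with fluo-8 calcium dye were read kinetically (ex 480/em 530) during compound addition, then stimulated with an EC20 of TRH (10 nM final). Enhancement of the Gq-mediated intracellular calcium response was scored.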
D1 antag: human D1 dopamine receptor antagonism. P21728. HEK293 TREx D1 cells, calcium flux, dopamine EC80; hits give low values. activity change, negative = inhibition, % at 10 µM. hit rate 3.2% among 360,000; in the data active = activity change below about -30%
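Tetracycline-induced HEK293 Trex D1 cells, force-coupled to calcium, dye-loaded; compounds added and read 180 s, then EC80 dopamine added and calcium flux tracked kinetically another 180 s.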
D1 potentiator: potentiators of human D1 dopamine receptor; HEK293 TREx D1 cells, calcium flux, dopamine EC20 potentiation; potentiation, % at 10 µM; hit rate 0.036% among 360,000; AID 504651; in the data active = potentiation above about 30%
Numbers stand for hits; - = inactive; . = no result shown. Compounds with a hit are over-represented: about 4.6% of the library has one in this group of screens. Rule as the data show it, unless noted: active = activation above about 30%; inactive = the rest.

SMILES	D1 agonist	TRHR agonist	TRHR enhancer	D1 antag	D1 potentiator
CCO[C@H]1OC(C(N)=O)=C[C@@H](C)[C@@H]1CCCO	-	-	33	-	-
CCc1nc2sc3c(c2c(=O)n1CCO)CCC3	-	-	-	-44	-
Cc1cc(C)c(OCCCNCc2ccccc2)c(Br)c1	37.4	-	-	-	-
COc1ccc(Cl)cc1NC(=O)Cn1cnc2sc(C)c(S(=O)(=O)N3CCN(c4ccccc4OC)CC3)c2c1=O	-	-	-	-	-
COC(=O)c1ccc(C(=O)NC2CCCc3c2cnn3-c2ccc(C)c(C)c2)cc1 (stereo unspecified)	-	-	35	-	-
COc1ccc(CNC(=O)C(C)n2c(=O)cc(C)c3c(C)nn(-c4ccccc4)c32)cc1 (stereo unspecified)	-	-	-	-53.7	-
Cc1ccc2ccc3c(c2n1)NS(=O)(=O)c1ccc(C(F)(F)F)cc1-3	-	-	-	-	-
Cc1ccc(C(=O)NC(=S)NNC(=O)c2ccc([N+](=O)[O-])cc2)cc1	-	-	-	-	-
O=c1[nH]cnc2scc(C3COc4ccccc4O3)c12 (stereo unspecified)	47.2	-	-	-	-
Nc1c2c(nc3ccccc13)CCC2	-	-	-	-43	-
CCn1cc2nc(SCC(=O)Nc3ccc(OC)c(OC)c3)n(Cc3ccc(Cl)cc3)c(=O)c2n1	-	-	-	-	-
CCOC(=O)C1C(C)=C(Nc2ccc(OC)cc2)C(=O)N1c1ccc(OC)cc1 (stereo unspecified)	-	-	-	-	-
O=C(O)CSCC(=O)N(Cc1ccccc1)c1nc(-c2ccccc2)c(-c2ccccc2)s1	-	-	-	-39.4	-
CCOc1ccccc1NC(=O)Cn1c(=O)n(Cc2ccc(OC)cc2)c(=O)c2oc3ccccc3c21	-	-	-	-	-
CC(=O)c1cccc(NC(=O)CSc2ccc(-c3ccco3)nn2)c1	-	-	-	-56	-
O=C(NCCNc1nccc(C(F)(F)F)n1)c1cccc(C(F)(F)F)c1	-	-	-	-34	-
Cc1cccc(Oc2ncnc3oc(-c4ccccc4)cc23)c1C	-	-	-	-81	-
O=C(NCCc1ccccc1)c1cc(-c2ccncc2)nc2ccc(S(=O)(=O)N3CCOCC3)cc12	-	-	-	-	-
CCOC(=O)C1=C(O)/C(=C/c2cc(OC)c(OC)c(OC)c2)N=C1C	-	-	-	-38.1	-
COc1ccc(-c2cc(=O)c3cc(OCC(=O)OC(C)C)ccc3o2)cc1	-	-	-	-60.3	-
Cc1nc(C(=O)NCc2ccccc2)sc1C1(C)CC(c2ccccc2)=NO1 (stereo unspecified)	39.3	-	-	-	-
O=C(NCCCc1ccccc1)c1ccc(F)cc1	-	-	-	-	-
COc1ccc(CCNC(=O)CCC(=O)N2CC(C)Oc3ccc(Cl)cc32)cc1OC (stereo unspecified)	-	-	-	-57.6	-
CCOc1ccc(S(=O)(=O)N2CCCC2)cc1	-	-	-	.	-
CCCN1C(=O)c2ccccc2CC1(C)C(=O)NC1CCCCC1 (stereo unspecified)	-	-	-	-	-
SMILES	D1 agonist	TRHR agonist	TRHR enhancer	D1 antag	D1 potentiator
Cc1ccc(C)c(NC(=O)c2ccc3c(c2)CCCN3S(C)(=O)=O)c1	-	-	-	-	-
CCOC(=O)c1cccc(NC(=O)CCc2c(C)nn(-c3ccc(N4CCCC4)nn3)c2C)c1	-	-	-	-	-
O=C(NCc1cccc(Br)c1)c1cnn(-c2ccc(F)cc2)c1-n1cccc1	-	-	-	-	-
COc1ccc(C)cc1N(C)C(=O)c1sc2nc3n(c(=O)c2c1C)CCCCC3	43	-	-	-	-
Cc1ccc(N2CCCn3c2nc2c3c(=O)n(CC(=O)OCc3ccccc3)c(=O)n2C)cc1C	-	-	-	-46.1	-
O=C1CCN2C=Nc3cccc4ccc1c2c34	170.3	136.2	-	-	-
N#Cc1ccccc1CSc1nnc(-c2ccccc2)o1	-	-	-	-	-
CN(C)C(=N)c1n[nH]nc1SCc1ccc(Cl)c(Cl)c1	-	-	-	-35.6	-
CCC1Oc2ccc(C)cc2N(CC(=O)NCc2ccc(F)cc2)C1=O (stereo unspecified)	-	-	-	-	-
